The values that follow come from PubChem BioAssay (Tox21).

Values without a mark were called inactive. Results filed as inconclusive are left out. The source made the active and inactive calls. Unless noted, calls follow the shape of the dose curve; as a rule, active = well fitted curve in the direction sought with a large enough effect in the repeat runs; inconclusive = weak or mixed curves; inactive = no such curve, though single readings can be large; an effect the other way counts as inactive or inconclusive.

Test [1] is described as follows: qHTS assay to identify small molecule antagonists of the estrogen receptor beta (ER-beta) signaling pathway - cell viability counter screen (AID 1259382). Also: nearly all actives have a fitted effect of over 55% in size. Also: potency is read from the fitted curve at half-maximal effect.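 As to activity change, negative = cytotoxicity: HEK293T cells carrying ER-beta-UAS-bla reporter stimulated with estradiol; series mostly up to about 92 µM.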 In a few lines:
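Cytotoxicity counter screen multiplexed with the beta-lactamase antagonist assay: GripTite HEK293T ER-beta-bla cells were treated 16 hr with test chemicals in the presence of 1nM 17-beta-estradiol, and viability was measured by CellTiter-Glo.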

For test [2], the target named is Estrogen receptor (Homo sapiens) (UniProt P03372). Briefly: qHTS assay to identify small molecule agonists of the estrogen receptor alpha (ER-alpha) signaling pathway in the presence of an antagonist (AID 1259383; calls by dose curve; also: nearly all actives have a fitted effect of over 15% in size; also: potency is read from the fitted curve at half-maximal effect; as to activation: top concentration of the series differs between compounds). In a few lines: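 Agonist-mode confirmation in the presence of the ER antagonist ICI-182,780 at 10.0nM final. Breast-derived VM7Luc4E2 reporter cells were exposed to compounds for 22hr, and ERE-driven luciferase was quantified by luminescence.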

Test [3] in a line: qHTS assay to identify small molecule agonists of the estrogen receptor alpha (ER-alpha) signaling pathway in the presence of an antagonist - cell viability counter screen (AID 1259386).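 Also: cells exposed to compounds for 22 h at 37 °C before the viability read; nearly all actives have a fitted effect of over 30% in size.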 Also: potency is read from the fitted curve at half-maximal effect. As to activity change, negative = cytotoxicity: series mostly up to about 92 µM. The method, boiled down:
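Cytotoxicity was measured in parallel with the ERE-luciferase agonist screen, in the same wells. The cells were VM7Luc4E2, which endogenously express ER-alpha, and treatment was with compounds plus 10.0nM ICI-182,780 for 22hr.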
For orientation: Quantitative high-throughput screening tests each substance at several concentrations.

A short description of test [4]: qHTS assay to identify small molecule antagonists of the TGF-beta/Smad signaling pathway - cell viability counter screen (AID 1346824). Also: nearly all actives have a fitted effect of over 50% in size. Also: potency is read from the fitted curve at half-maximal effect. In a few lines:
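SBE-bla HEK 293T cells were plated overnight at 37 C, then given compounds in DMSO plus TGF-beta1 (added as 0.25 ng/mL solution) for 5 hr. After the bla read, CellTiter-Glo was added to the same wells and luminescence read after 30 min at room temperature.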

Test [5] is described as follows: qHTS assay to identify small molecule agonists of the TGF-beta/Smad signaling pathway - cell viability counter screen (AID 1346829). Also: top concentration of the series differs between compounds; nearly all actives have a fitted effect of over 45% in size. The method, boiled down:
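Cytotoxicity counter screen: CellTiter-Glo luminescence (30 min, room temperature) measured in the SBE-bla HEK 293T reporter wells after 5 hr compound treatment at 37 C and the 2 hr substrate step.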

Test [6] can be described thus: qHTS assay to identify small molecule agonists of the TGF-beta/Smad signaling pathway (AID 1346859; active = well fitted activation curve with a large enough effect in the signal ratio in the repeat runs, not every such curve was filed as active; the % refers to the signal ratio; also: series mostly up to about 77 µM). In a few lines: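 Reporter line: HEK 293T with stably integrated SBE-controlled beta-lactamase. Compound exposure lasts 5 hr at 37 C and 5% CO2; substrate loading follows for 2 hr at room temperature, with emission read at 460 and 530 nm.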
Test [7] concerns the target Thyrotropin-releasing hormone receptor (Homo sapiens) (UniProt P34981). Briefly: qHTS assay to identify small molecule antagonists of the thyrotropin-releasing hormone receptor (TRHR) signaling pathway (AID 1346877; active = well fitted inhibition curve with a large enough effect in the repeat runs, not every such curve was filed as active; also: series mostly up to about 51 µM). In a few lines:
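Antagonism is measured as suppression of the calcium response to 1 nM TRH in TRHR-HEK293 cells that have been dye-loaded for 2 h at 37 °C after overnight plating. Each compound is tested at 15 concentrations in triplicate.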

The target is the same in test [8]. Briefly: qHTS assay to identify small molecule agonists of the thyrotropin-releasing hormone receptor (TRHR) signaling pathway (AID 1346891; calls by dose curve;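 also: HEK293 cells expressing TRHR with calcium dye readout; series mostly up to about 58 µM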). The method, boiled down:
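Cells: TRHR-Hek293, seeded and incubated 18 h. Dye loading: 2 h at 37 °C. Compound added from DMSO stock by pin tool. Read-out: kinetic calcium fluorescence over 3 min.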

The nature of test [9]: Human pregnane X receptor (PXR) small molecule agonists, qHTS cell viability counter screen (AID 1346977). Also: nearly all actives have a fitted effect of over 50% in size. Also: potency is read from the fitted curve at half-maximal effect. The method, boiled down:
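Cytotoxicity counter screen run in the same wells as the PXR luciferase assay, using PXR-Luc HepG2 cells in charcoal-stripped serum medium. Viability: CellTiter-Fluor fluorescence after 24hr compound treatment.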

A short description of test [10]: Caspase-3/7 induction in HepG2 cells by small molecules, qHTS assay (AID 1346978). Also: nearly all actives have a fitted effect of over 15% in size. Also: potency is read from the fitted curve at half-maximal effect. In a few lines: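 Wild-type HepG2 cells (2,000/well) were settled 5 h at 37 C, 5% CO2, then exposed to compounds in DMSO for 17 h. Caspase-3/7 activity was read by luminescence 30 min after adding Caspase-Glo 3/7 reagent at room temperature.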
The nature of test [11]: qHTS assay to identify small molecule antagonists of the progesterone receptor (PR) signaling pathway - cell viability counter screen (AID 1346798). Also: nearly all actives have a fitted effect of over 50% in size. Also: potency is read from the fitted curve at half-maximal effect. As to activity change, negative = cytotoxicity: series mostly up to about 92 µM. In a few lines: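 Counter screen for cytotoxicity: viability of PR-UAS-bla HEK293T cells was measured with CellTiter-Glo luminescence following 16 hr compound exposure in the presence of R5020.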
Test [12] deals with Androgen receptor (Homo sapiens) (UniProt P10275). Briefly: qHTS assay to identify small molecule agonists of the androgen receptor (AR) signaling pathway in the presence of an antagonist (AID 1259381; calls by dose curve; also: nearly all actives have a fitted effect of over 15% in size; also: potency is read from the fitted curve at half-maximal effect). The method, boiled down:
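Agonist-mode confirmation screen: human MDA-kb2 cells stably expressing luciferase under an MMTV promoter bearing AR and GR response elements, co-treated with 3.0uM nilutamide (final). Luminescence measured after 16hr compound incubation.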

Test [13] can be described thus: qHTS assay to identify small molecule agonists or antagonists of the thyroid stimulating hormone receptor (TSHR) signaling pathway - wild type cell line counter screen (AID 1259384; calls by dose curve). In a few lines:
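Wild-type HEK293 cells were plated 18 h at 37 C/5% CO2, pin-dosed with compound plus Ro20-1724 medium, held 30 min at room temperature, then given cAMP-d2 and anti-cAMP-cryptate; fluorescence was read after 1 h. Fifteen concentrations, triplicate.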

Test [14] addresses Thyrotropin receptor (Homo sapiens) (UniProt P16473). Briefly: qHTS assay to identify small molecule antagonists of the thyroid stimulating hormone receptor (TSHR) signaling pathway (AID 1259385; calls by dose curve; also: nearly all actives have a fitted effect of over 20% in size; also: potency is read from the fitted curve at half-maximal effect). The method, boiled down:
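TSHR-HEK293 cells were plated and held 18 h at 37C/5% CO2, then given compound plus Ro20-1724 and stimulated with TSH at 1.5 ng/mL final. After 30 min at room temperature, cAMP was detected with cAMP-d2/anti-cAMP-cryptate (1 h) by fluorescence.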

Test [15] addresses Progesterone receptor (Homo sapiens) (UniProt P06401). Briefly: qHTS assay to identify small molecule agonists of the progesterone receptor (PR) signaling pathway (AID 1346784; calls by dose curve; also: nearly all actives have a fitted effect of over 30% in size). In a few lines: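 Cells (PR-UAS-bla HEK 293T, GripTite) were plated in assay medium containing 2% charcoal-stripped FBS and incubated 6 hr. Test compounds in DMSO were added for 16 hr at 37C. FRET substrate was then loaded for 2 hr at room temperature before fluorescence reading.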

The nature of test [16]: qHTS assay to identify small molecule agonists of the progesterone receptor (PR) signaling pathway - cell viability counter screen (AID 1346799; calls by dose curve; also: nearly all actives have a fitted effect of over 45% in size; also: potency is read from the fitted curve at half-maximal effect). The method, boiled down:
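Cells (PR-UAS-bla HEK293T) are plated at 3,000/well in 2% charcoal-stripped FBS medium, rested 6 hr, dosed and incubated 16 hr at 37C. CellTiter-Glo is then added and luminescence measured after 30 min at room temperature.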

Test [17] is described as follows: qHTS assay to identify small molecule agonists of the estrogen receptor beta (ER-beta) signaling pathway - cell viability counter screen (AID 1259380). Also: nearly all actives have a fitted effect of over 30% in size. Also: potency is read from the fitted curve at half-maximal effect. The method, boiled down:
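Cytotoxicity is measured in parallel with the reporter screen: after 16 hr compound exposure at 37C and a 2 hr LiveBLAzer step, CellTiter-Glo is added to the same ER-beta-UAS-bla HEK293T wells and luminescence read after 30 min.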

Test [18] concerns the target Progesterone receptor (Homo sapiens) (UniProt P06401). Briefly: qHTS assay to identify small molecule antagonists of the progesterone receptor (PR) signaling pathway (AID 1346795; active = well fitted inhibition curve with a large enough effect in the signal ratio in the repeat runs, not every such curve was filed as active; the % refers to the signal ratio). In a few lines: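 Antagonist mode: compounds tested against 1 nM (final) promegestone stimulation in HEK293T cells expressing PR-UAS-bla reporter, 16 hr at 37C, 5% CO2; beta-lactamase activity detected via B/G FRET substrate after 2 hr at room temperature.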

A short description of test [19]: Caspase-3/7 induction in CHO-K1 cells by small molecules, qHTS cell viability counter screen (AID 1346979). Also: nearly all actives have a fitted effect of over 35% in size. Also: potency is read from the fitted curve at half-maximal effect. The method, boiled down:
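Cytotoxicity counter screen run in parallel with the caspase-3/7 assay: CHO-K1 cells, 16hr compound treatment at 37C, then CellTiter-Fluor for 1hr before fluorescence reading.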

Test [20] is described as follows: qHTS assay to identify small molecule agonists of the androgen receptor (AR) signaling pathway in the presence of an antagonist - cell viability counter screen (AID 1259379). Also: nearly all actives have a fitted effect of over 25% in size. Also: potency is read from the fitted curve at half-maximal effect.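 As to activity change, negative = cytotoxicity: MDA-kb2 human breast cancer cells carrying an MMTV luciferase reporter; series mostly up to about 92 µM.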 The method, boiled down: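 Cytotoxicity is assessed by CellTiter-Fluor in MDA-kb2 cells carrying an MMTV-driven luciferase reporter. Cells receive 3.0uM nilutamide plus compounds at 15 concentrations and incubate 16 hr at 37C without CO2 before fluorescence reading.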
% is scaled to controls: 0 for no effect and ±100 for the full control effect.

Sequence of Thyrotropin-releasing hormone receptor (Homo sapiens) (P34981 whole entry, looked up): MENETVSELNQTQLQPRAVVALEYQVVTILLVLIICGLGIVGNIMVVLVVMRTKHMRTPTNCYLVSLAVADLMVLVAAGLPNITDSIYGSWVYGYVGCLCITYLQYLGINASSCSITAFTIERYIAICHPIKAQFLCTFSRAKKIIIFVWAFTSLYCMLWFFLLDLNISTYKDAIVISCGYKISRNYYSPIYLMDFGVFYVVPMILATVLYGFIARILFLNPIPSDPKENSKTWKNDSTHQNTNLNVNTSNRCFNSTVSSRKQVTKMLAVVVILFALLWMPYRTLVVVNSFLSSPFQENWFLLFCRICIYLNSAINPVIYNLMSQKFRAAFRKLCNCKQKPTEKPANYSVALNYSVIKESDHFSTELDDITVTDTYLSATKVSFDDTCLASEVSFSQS
Sequence of Estrogen receptor (Homo sapiens) (P03372 whole entry, looked up): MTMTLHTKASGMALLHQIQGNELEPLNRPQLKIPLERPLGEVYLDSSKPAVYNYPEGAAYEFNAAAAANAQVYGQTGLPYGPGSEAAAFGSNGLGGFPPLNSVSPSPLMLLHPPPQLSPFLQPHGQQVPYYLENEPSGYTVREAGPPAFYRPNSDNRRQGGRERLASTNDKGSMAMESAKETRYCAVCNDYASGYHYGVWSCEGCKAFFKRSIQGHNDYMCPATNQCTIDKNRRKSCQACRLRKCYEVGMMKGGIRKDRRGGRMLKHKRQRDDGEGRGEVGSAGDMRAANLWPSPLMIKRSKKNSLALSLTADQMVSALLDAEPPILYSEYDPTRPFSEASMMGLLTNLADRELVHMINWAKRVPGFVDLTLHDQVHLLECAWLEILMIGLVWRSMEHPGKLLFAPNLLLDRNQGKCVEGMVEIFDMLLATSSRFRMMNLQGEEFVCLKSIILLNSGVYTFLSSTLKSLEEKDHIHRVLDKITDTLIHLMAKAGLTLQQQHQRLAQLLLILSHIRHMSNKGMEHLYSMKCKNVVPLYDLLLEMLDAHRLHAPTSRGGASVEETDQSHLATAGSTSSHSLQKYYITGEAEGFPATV
Sequence of Androgen receptor (Homo sapiens) (P10275 whole entry, looked up): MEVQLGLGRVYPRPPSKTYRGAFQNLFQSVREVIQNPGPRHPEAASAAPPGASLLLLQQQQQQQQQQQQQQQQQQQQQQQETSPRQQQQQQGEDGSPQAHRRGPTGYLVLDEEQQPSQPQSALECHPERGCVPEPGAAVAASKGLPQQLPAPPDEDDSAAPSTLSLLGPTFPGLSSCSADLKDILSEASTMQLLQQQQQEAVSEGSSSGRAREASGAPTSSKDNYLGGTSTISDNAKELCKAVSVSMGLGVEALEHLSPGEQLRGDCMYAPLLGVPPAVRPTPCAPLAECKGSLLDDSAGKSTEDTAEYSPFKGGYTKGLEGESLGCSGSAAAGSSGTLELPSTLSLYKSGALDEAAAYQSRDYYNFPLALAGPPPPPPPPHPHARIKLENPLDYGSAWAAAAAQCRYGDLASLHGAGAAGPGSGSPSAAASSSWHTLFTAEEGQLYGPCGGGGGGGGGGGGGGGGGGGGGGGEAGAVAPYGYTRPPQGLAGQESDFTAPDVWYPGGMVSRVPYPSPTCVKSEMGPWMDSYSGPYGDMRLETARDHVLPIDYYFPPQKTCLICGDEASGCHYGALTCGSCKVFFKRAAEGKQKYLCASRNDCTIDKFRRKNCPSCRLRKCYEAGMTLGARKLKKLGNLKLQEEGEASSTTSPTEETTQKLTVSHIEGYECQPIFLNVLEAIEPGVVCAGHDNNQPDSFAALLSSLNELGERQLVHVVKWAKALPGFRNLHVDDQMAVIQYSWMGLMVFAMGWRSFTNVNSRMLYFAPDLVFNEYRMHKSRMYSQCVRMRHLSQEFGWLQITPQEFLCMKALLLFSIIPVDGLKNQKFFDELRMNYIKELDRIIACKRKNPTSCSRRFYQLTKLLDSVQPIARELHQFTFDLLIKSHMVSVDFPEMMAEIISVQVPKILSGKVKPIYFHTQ
Sequence of Progesterone receptor (Homo sapiens) (P06401 whole entry, looked up): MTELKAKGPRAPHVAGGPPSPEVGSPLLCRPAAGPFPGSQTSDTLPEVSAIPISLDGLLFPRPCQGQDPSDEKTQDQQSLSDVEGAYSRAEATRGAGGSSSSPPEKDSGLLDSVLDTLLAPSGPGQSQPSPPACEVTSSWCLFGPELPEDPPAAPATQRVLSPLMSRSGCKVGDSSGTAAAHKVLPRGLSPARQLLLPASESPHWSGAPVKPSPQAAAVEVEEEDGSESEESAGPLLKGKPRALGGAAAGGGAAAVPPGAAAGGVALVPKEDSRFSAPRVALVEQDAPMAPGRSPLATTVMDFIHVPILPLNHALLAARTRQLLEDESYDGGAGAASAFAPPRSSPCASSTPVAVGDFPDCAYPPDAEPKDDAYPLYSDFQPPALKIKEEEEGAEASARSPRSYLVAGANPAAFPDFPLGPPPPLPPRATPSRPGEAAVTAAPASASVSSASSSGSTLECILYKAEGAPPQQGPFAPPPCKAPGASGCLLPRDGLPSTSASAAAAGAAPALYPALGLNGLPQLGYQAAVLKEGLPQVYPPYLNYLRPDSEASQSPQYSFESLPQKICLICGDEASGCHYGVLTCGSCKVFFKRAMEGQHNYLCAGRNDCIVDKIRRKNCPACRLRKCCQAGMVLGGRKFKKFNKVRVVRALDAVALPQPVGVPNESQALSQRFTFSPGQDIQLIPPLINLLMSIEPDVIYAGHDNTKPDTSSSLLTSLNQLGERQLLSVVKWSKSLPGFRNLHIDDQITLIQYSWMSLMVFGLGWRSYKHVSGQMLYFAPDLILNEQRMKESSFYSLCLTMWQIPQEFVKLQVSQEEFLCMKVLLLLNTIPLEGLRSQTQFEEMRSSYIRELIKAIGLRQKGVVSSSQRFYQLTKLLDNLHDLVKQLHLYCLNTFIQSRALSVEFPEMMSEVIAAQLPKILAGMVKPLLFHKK
Sequence of Thyrotropin receptor (Homo sapiens) (P16473 whole entry, looked up): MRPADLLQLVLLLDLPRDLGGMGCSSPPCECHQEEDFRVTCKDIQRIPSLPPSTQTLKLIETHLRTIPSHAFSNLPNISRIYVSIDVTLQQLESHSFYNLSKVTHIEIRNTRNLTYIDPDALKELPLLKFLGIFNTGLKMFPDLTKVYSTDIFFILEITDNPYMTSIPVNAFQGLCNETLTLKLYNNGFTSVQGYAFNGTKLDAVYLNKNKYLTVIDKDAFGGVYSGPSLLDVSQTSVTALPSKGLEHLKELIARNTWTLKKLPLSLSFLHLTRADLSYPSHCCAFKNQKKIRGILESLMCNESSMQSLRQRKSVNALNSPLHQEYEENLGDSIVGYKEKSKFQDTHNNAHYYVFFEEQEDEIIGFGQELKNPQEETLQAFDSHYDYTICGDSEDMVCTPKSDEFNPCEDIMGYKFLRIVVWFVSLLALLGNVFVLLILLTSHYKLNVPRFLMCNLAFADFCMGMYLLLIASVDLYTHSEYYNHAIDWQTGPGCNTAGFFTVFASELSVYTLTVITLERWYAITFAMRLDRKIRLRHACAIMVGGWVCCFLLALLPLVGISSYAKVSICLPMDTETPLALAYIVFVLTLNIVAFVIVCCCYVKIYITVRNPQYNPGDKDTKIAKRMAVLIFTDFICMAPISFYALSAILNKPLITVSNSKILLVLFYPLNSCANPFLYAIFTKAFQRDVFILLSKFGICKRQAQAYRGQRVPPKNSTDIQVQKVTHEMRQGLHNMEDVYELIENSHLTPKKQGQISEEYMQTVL

As for `CCOc1ccc([N+](=O)[O-])cc1`, the Potency result in test [1], in test [3], in test [4], in test [5], in [7] and in test [8] was “inactive” each time. The Potency result in test [9] is “inactive”. Further, the Potency in test [2] is 24.7 µM (active); in test [10] it was 55.3 µM (active). Further, the molecule was called inactive in test [6].

For the molecule `CCCCCCCC1CCC(=O)O1` (centres undefined), the Potency result in [11] was “inactive”.

Regarding `CCN(CC)c1ccc(C=O)c(O)c1`, the Potency in test [12] is 43.3 µM (active). Further, the Potency entry in [1], in test [13], in test [14], in test [3], in test [11] and in test [16] was “inactive” in each case. Further, the Potency result in [4], in test [5], in [9] and in test [10] was “inactive” each time. Besides, the molecule was called inactive in test [15] and in test [6].

As for `CCCCNc1ccc(NCCCC)c2c1C(=O)c1ccccc1C2=O`, the activity change, negative = cytotoxicity in test [17] is 6.16% [at 19 µM]; in [1] it was 15.6% [at 19 µM]; in test [11] it was -7.34% [at 18.9 µM]; in test [16], -18.3% [at 19 µM]; in [5], 2.74% [at 15.8 µM]; in test [9], -9.38% [at 19 µM]. For the same molecule, the activation was -0.623% [at 19 µM] in [12]; -0.833% [at 19 µM] in test [2]; 0% [at 19 µM] in test [15]; 0.206% [at 15.8 µM] in test [6]; -0.167% [at 11.8 µM] in test [8]. For the same molecule, in test [13], the cAMP activity change is -7.38% [at 18.9 µM, stronger effect = higher value]. Besides, the activity change, negative = inhibition is -5.35% [at 19 µM] in test [14] and 12.4% [at 18.9 µM] in [18]. In test [4], the viability change, negative = cytotoxic was 4.33% [at 15.8 µM]. In [7], the activity, negative = inhibition was 0.3% [at 10.5 µM]. In addition, in test [10], the caspase activation is -1.98% [at 19 µM]. The Potency in test [19] is 13 µM (active).

In the case of `CN(C/C=C/c1ccccc1)Cc1cccc2ccccc12`, the Potency entry in [20], in test [2], in [13], in test [11], in [4] and in test [7] was “inactive” throughout. Further, the Potency entry in test [8], in [9], in test [10] and in [19] was “inactive” throughout. For the same molecule, the molecule was called inactive in test [15] and in test [6].

For `Nc1ccc(N)c([N+](=O)[O-])c1`, the Potency in test [20] is 54.5 µM (active); in test [3] it was 30.6 µM (active); in test [19] it was 40.9 µM (active). The Potency result in test [11] and in [10] was “inactive” in each case.

Turning to `CCCCCCCCCC[N+](C)(CCCCCCCCCC)CCC[Si](OC)(OC)OC`, the Potency result in [2], in test [13], in [14], in test [3], in test [7] and in test [8] was “inactive” in each case. Also, the call in test [15] and in test [6] was inactive. The Potency in test [16] is 24.3 µM (active); in [19], 30.6 µM (active).

As to `O=C1C=CC(=O)N1c1cccc(N2C(=O)C=CC2=O)c1`, the Potency in [17] was 61.1 µM (active); in [1], 68.6 µM (active); in test [14] it was 21.7 µM (active); in test [4] it was 54.9 µM (active); in test [9], 61.1 µM (active); in test [19], 5.45 µM (active). For the same molecule, the Potency entry in [12], in test [2], in test [13], in [8] and in test [10] was “inactive” throughout. Moreover, in [6], the result was inactive.

For the molecule `CN[C@H]1CC[C@@H](c2ccc(Cl)c(Cl)c2)c2ccc(S(N)(=O)=O)cc21`, the Potency in test [17] was 19.3 µM (active); in test [1], 21.7 µM (active); in test [11] it was 48.6 µM (active); in test [16] it was 48.6 µM (active); in [9] it was 61.1 µM (active); in test [19] it was 61.1 µM (active). Moreover, the Potency result in test [12], in [13], in test [3], in test [4], in [7] and in test [8] was “inactive” each time. Further, the outcome in [6] was inactive.

In the case of `CCCCC/C=C\C=C\C(=O)OCC`, the figures for the Potency in test [17] and in test [19] were 50.6 µM (active) and 63.7 µM (active), respectively. For the same molecule, the Potency entry in [2], in [13], in test [14], in [3], in [18] and in [11] was “inactive” in each case. Moreover, the Potency result in [16], in test [4], in test [5], in test [7] and in [8] was “inactive” in each case. Also, the molecule was classed as inactive in test [15] and in [6].
